Assay results published in PubChem BioAssay (EPA / NIEHS).
The source made the active and inactive calls. How the source made its calls: active means hit-call score of the fitted dose curve at least 0.9, where 1 is the maximum; inactive means score below 0.9.

Legend:
[1] = CEETOX_H295R_PROG: CeeTox H295R High-throughput Steroidogenesis Assay for Progesterone (PROG) (AID 2283442); settings: actives raise or lower the signal;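 on AC50: human H295R adrenal cells primed with 10 µM forskolin before dosing; progesterone secreted into medium by H295R cells measured by HPLC-MS/MS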
Procedure, shortened: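 Steps: seed H295R cells and let them adhere overnight; prime 48 h with 10 uM forskolin; dose with compound in DMSO at 0.1% final for 48 h; extract medium steroids with MTBE; measure progesterone by LC-MS/MS. MTT viability was run in the same wells.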

[2] = read-out: Tumor necrosis factor receptor superfamily member 6 (Homo sapiens) (UniProt P25445); assay: LTEA_HepaRG_FAS: Life Technologies and Expression Analysis (LTEA) Assay for Fas cell surface death receptor (FAS) using HepaRG (AID 2283447); settings: mRNA level, 48 h; actives raise or lower the signal
Procedure, shortened: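 Differentiated human HepaRG cells, pre-cultured 48 h, were exposed in duplicate for 48 h to 8-point half-log concentrations (top 100 uM, 0.5% DMSO) in serum-free induction medium; FAS mRNA measured by qRT-PCR, normalized to ACTB/GAPDH/POLR2A, bidirectional fit versus DMSO.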

[3] = read-out: Cyclin D2 (CCND2), CCND2 (gene 894); assay: LTEA_HepaRG_CCND2: Life Technologies and Expression Analysis (LTEA) Assay for Cyclin D2 (CCND2) using HepaRG (AID 2283449); settings: mRNA level, 48 h; actives raise or lower the signal;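 further: CCND2 transcript measured by TaqMan qRT-PCR and normalised to three housekeeping genes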
Procedure, shortened: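 In this HepaRG study, an eight-point concentration series (max 100 uM, 0.5% DMSO) is applied for 48 h. CCND2 mRNA change is derived by qRT-PCR normalised to ACTB, GAPDH and POLR2A.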

[4] = read-out: Cyclin Dependent Kinase Inhibitor 1A (CDKN1A), CDKN1A (gene 1026); assay: LTEA_HepaRG_CDKN1A: Life Technologies and Expression Analysis (LTEA) Assay for Cyclin Dependent Kinase Inhibitor 1A (CDKN1A) using HepaRG (AID 2283450); settings: mRNA level, 48 h; actives raise or lower the signal
Procedure, shortened: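 Read-out is CDKN1A mRNA by TaqMan qRT-PCR, normalized to three housekeeping genes and fitted in both directions against the DMSO baseline. Human HepaRG cells were treated 48 h with test chemicals up to 100 uM in half-log steps, 0.5% DMSO.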

[5] = read-out: catalase (CAT), CAT (gene 847); assay: LTEA_HepaRG_CAT: Life Technologies and Expression Analysis (LTEA) Assay for catalase (CAT) using HepaRG (AID 2283452); settings: mRNA level, 48 h; actives raise or lower the signal;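 on AC50: TaqMan qRT-PCR signal normalized to ACTB GAPDH and POLR2A housekeeping genes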
Procedure, shortened: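 Differentiated HepaRG cells in serum-free induction medium were dosed 48 h in duplicate, eight half-log concentrations from 100 uM in 0.5% DMSO. Transcript measured by TaqMan qRT-PCR, normalised to ACTB/GAPDH/POLR2A, fitted bidirectionally against DMSO.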

[6] = read-out: flavin-containing dimethylaniline monooxygenases 3 (FMO3), FMO3 (gene 2328); assay: LTEA_HepaRG_FMO3: Life Technologies and Expression Analysis (LTEA) Assay for flavin-containing dimethylaniline monooxygenases 3 (FMO3) using HepaRG (AID 2283453); settings: mRNA level, 48 h; actives raise or lower the signal;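 on AC50: FMO3 transcript by TaqMan qRT-PCR normalized to ACTB GAPDH and POLR2A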
Procedure, shortened: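 FMO3 transcript quantified by TaqMan qRT-PCR against three housekeeping genes after 48 h chemical exposure of HepaRG cells. Eight-point half-log series, top 100 uM, 0.5% DMSO vehicle; phenobarbital 1mM induction control; up- or down-regulation fitted.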

[7] = read-out: Cytochrome P450 (CYP1A1), CYP1A1 (gene 1543); assay: LTEA_HepaRG_CYP1A1: Life Technologies and Expression Analysis (LTEA) Assay for Cytochrome P450 (CYP1A1) using HepaRG (AID 2283454); settings: mRNA level, 48 h; actives raise or lower the signal
Procedure, shortened: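 HepaRG, 48 h post-plating switched to serum-free induction medium; 8-pt conc-response (top 100 uM, half-log, 0.5% DMSO), duplicates, 48 h. Lysis in RLT, TaqMan qRT-PCR for CYP1A1; gain or loss vs DMSO.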

[8] = read-out: CFLAR gene, CFLAR (gene 8837); assay: LTEA_HepaRG_CFLAR: Life Technologies and Expression Analysis (LTEA) Assay for CFLAR gene using HepaRG (AID 2283455); settings: mRNA level, 48 h; actives raise or lower the signal
Procedure, shortened: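 Gain- or loss-of-signal changes in CFLAR transcript were fitted bidirectionally relative to 0.5% DMSO. Cells (HepaRG, duplicate wells) were dosed for 48 h across eight half-log concentrations topping at 100 uM; quantitation by TaqMan qRT-PCR.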

[9] = read-out: Forkhead box O1 (FOXO1), FOXO1 (gene 2308); assay: LTEA_HepaRG_FOXO1: Life Technologies and Expression Analysis (LTEA) Assay for Forkhead box O1 (FOXO1) using HepaRG (AID 2283456); settings: mRNA level, 48 h; actives raise or lower the signal
Procedure, shortened: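 Using one lot of HepaRG hepatic cells kept in 0.5% DMSO, the team applied test chemicals in duplicate, half-log dilutions from 100 uM, for 48 h. Expression, normalised to ACTB/GAPDH/POLR2A, was compared with vehicle in either direction.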

[10] = read-out: growth arrest and DNA damage 45 (GADD45A), GADD45A (gene 1647); assay: LTEA_HepaRG_GADD45A: Life Technologies and Expression Analysis (LTEA) Assay for growth arrest and DNA damage 45 (GADD45A) using HepaRG (AID 2283458); settings: mRNA level, 48 h; actives raise or lower the signal
Procedure, shortened: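 Transcript induction or loss, quantified by TaqMan qRT-PCR against three housekeeping genes, is the read-out. HepaRG cells received chemicals for 48 h across eight half-log concentrations from 100 uM in 0.5% DMSO; gain and loss fitted relative to DMSO.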

[11] = read-out: Forkhead box O3 (FOXO3), FOXO3 (gene 2309); assay: LTEA_HepaRG_FOXO3: Life Technologies and Expression Analysis (LTEA) Assay for Forkhead box O3 (FOXO3) using HepaRG (AID 2283459); settings: mRNA level, 48 h; actives raise or lower the signal
Procedure, shortened: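 Gene-expression endpoint: FOXO3 transcript level by qRT-PCR in HepaRG cultures treated 48 h with chemicals up to 100 uM (half-log, 0.5% DMSO vehicle).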

[12] = read-out: ABC Transporter (ABCB1), ABCB1 (gene 5243); assay: LTEA_HepaRG_ABCB1: Life Technologies and Expression Analysis (LTEA) Assay for ABC Transporter (ABCB1) using HepaRG (AID 2283460); settings: mRNA level, 48 h; actives raise or lower the signal
Procedure, shortened: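 Human liver HepaRG line treated 48 h with up to 100 uM compound (eight half-log points, 0.5% DMSO); ABCB1 mRNA change fitted bidirectionally against DMSO controls.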

[13] = read-out: growth arrest and DNA damage 45 (GADD45B), GADD45B (gene 4616); assay: LTEA_HepaRG_GADD45B: Life Technologies and Expression Analysis (LTEA) Assay for growth arrest and DNA damage 45 (GADD45B) using HepaRG (AID 2283461); settings: mRNA level, 48 h; actives raise or lower the signal
Procedure, shortened: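 HepaRG, ~100,000 cells/well, 48 h plating; serum-free induction medium; cpd 100 uM top, half-log x8, 0.5% DMSO, duplicate, 48 h; lysis in RLT, RNA isolation, qRT-PCR; norm ACTB/GAPDH/POLR2A; bidirectional fit vs DMSO.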

[14] = read-out: ABC Transporter (ABCC3), ABCC3 (gene 8714); assay: LTEA_HepaRG_ABCC3: Life Technologies and Expression Analysis (LTEA) Assay for ABC Transporter (ABCC3) using HepaRG (AID 2283462); settings: mRNA level, 48 h; actives raise or lower the signal
Procedure, shortened: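 Human HepaRG, 48 h dosing, 8-pt half-log series from 100 uM, 0.5% DMSO vehicle, duplicates. ABCC3 mRNA by TaqMan qRT-PCR, housekeeping-normalized; bidirectional curve fit vs DMSO.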

[15] = read-out: ABC Transporter (ABCB11), ABCB11 (gene 8647); assay: LTEA_HepaRG_ABCB11: Life Technologies and Expression Analysis (LTEA) Assay for ABC Transporter (ABCB11) using HepaRG (AID 2283463); settings: mRNA level, 48 h; actives raise or lower the signal
Procedure, shortened: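 Using HepaRG cultures held in 0.5% DMSO, chemicals were tested at half-log dilutions from 100 uM for 48 h. Induction or suppression of ABCB11 mRNA, normalized to ACTB, GAPDH and POLR2A, was fitted bidirectionally against vehicle.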

[16] = read-out: ABC Transporter (ABCC2), ABCC2 (gene 1244); assay: LTEA_HepaRG_ABCC2: Life Technologies and Expression Analysis (LTEA) Assay for ABC Transporter (ABCC2) using HepaRG (AID 2283464); settings: mRNA level, 48 h; actives raise or lower the signal
Procedure, shortened: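 HepaRG, 48 h post-plating; serum-free induction medium; cpd 8-pt, 100 uM top, half-log, 0.5% DMSO, duplicate, 48 h. Readout: ABCC2 mRNA by qRT-PCR, norm. ACTB/GAPDH/POLR2A. Bidirectional fit vs DMSO baseline.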

[17] = read-out: Broad substrate specificity ATP-binding cassette transporter ABCG2 (Homo sapiens) (UniProt Q9UNQ0); assay: LTEA_HepaRG_ABCG2: Life Technologies and Expression Analysis (LTEA) Assay for ABC Transporter (ABCG2) using HepaRG (AID 2283465); settings: mRNA level, 48 h; actives raise or lower the signal
Procedure, shortened: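 Gene expression of ABCG2 in HepaRG liver cells is quantified by qRT-PCR following 48 h exposure across an eight-point series topping at 100 uM. Values come from bidirectional fitting relative to DMSO vehicle.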

[18] = read-out: Cyclin D1 (CCND1), CCND1 (gene 595); assay: LTEA_HepaRG_CCND1: Life Technologies and Expression Analysis (LTEA) Assay for Cyclin D1 (CCND1) using HepaRG (AID 2283451); settings: mRNA level, 48 h; actives raise or lower the signal
Procedure, shortened: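 HepaRG plated 48 h, medium switched to serum-free induction medium, chemicals added in duplicate (top 100 uM, half-log steps, 0.5% DMSO) for 48 h, cells lysed, RNA measured by TaqMan qRT-PCR.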

[19] = CEETOX_H295R_TESTO: CeeTox H295R High-throughput Steroidogenesis Assay for Testosterone (TESTO) (AID 2283457); settings: actives raise or lower the signal
Procedure, shortened: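 H295R, passage ≤10, 48 h dosing; media extracted with MTBE → HPLC-MS/MS for testosterone; 7-pt standard curve sets LLOQ/ULOQ; bidirectional fit vs DMSO; MTT viability same wells.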

Sequence of Broad substrate specificity ATP-binding cassette transporter ABCG2 (Homo sapiens) (Q9UNQ0 whole entry, looked up): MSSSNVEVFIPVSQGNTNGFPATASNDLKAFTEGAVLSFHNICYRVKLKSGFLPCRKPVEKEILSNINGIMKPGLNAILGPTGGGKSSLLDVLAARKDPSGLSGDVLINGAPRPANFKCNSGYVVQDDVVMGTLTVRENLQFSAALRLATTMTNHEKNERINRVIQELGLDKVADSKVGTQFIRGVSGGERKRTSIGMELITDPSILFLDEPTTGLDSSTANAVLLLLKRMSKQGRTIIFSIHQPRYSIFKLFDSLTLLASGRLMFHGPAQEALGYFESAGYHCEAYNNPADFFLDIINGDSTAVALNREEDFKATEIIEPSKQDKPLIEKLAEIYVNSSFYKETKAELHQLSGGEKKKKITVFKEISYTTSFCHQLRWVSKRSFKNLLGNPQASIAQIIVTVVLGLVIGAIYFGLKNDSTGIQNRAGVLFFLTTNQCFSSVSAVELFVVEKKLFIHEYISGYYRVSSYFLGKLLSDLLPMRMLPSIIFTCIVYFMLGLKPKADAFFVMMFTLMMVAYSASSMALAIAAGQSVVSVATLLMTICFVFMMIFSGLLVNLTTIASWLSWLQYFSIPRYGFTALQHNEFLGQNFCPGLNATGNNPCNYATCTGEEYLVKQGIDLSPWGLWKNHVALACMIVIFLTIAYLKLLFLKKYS

S=C([S-])NCCNC(=S)[S-].[Mn+2]
outcome [1]: inactive | AC50 [2]: 5.41 µM (active) | outcome [3]: inactive | outcome [4]: inactive | AC50 [5]: 2.97 µM (active) | AC50 [6]: 5.71 µM (active) | AC50 [7]: 8.74 µM (active) | AC50 [8]: 3.43 µM (active) | AC50 [9]: 9.26 µM (active) | AC50 [10]: 5.52 µM (active) | AC50 [11]: 3.51 µM (active) | AC50 [12]: 3.47 µM (active) | AC50 [13]: 5.56 µM (active) | AC50 [14]: 2.06 µM (active) | AC50 [15]: 1.85 µM (active) | AC50 [16]: 2.87 µM (active) | outcome [17]: inactive

CCOC(=O)C(C)Oc1ccc(Oc2cnc3cc(Cl)ccc3n2)cc1 (stereo unspecified)
outcome [1]: inactive | outcome [2]: inactive | outcome [3]: inactive | outcome [4]: inactive | outcome [5]: inactive | AC50 [6]: 14 µM (active) | AC50 [7]: 18.5 µM (active) | outcome [8]: inactive | outcome [9]: inactive | outcome [10]: inactive | outcome [11]: inactive | outcome [12]: inactive | outcome [13]: inactive | outcome [14]: inactive | AC50 [15]: 1.93 µM (active) | outcome [16]: inactive | outcome [17]: inactive

CSC(=O)c1cccc2nnsc12
outcome [1]: inactive | outcome [2]: inactive | outcome [3]: inactive | outcome [4]: inactive | outcome [18]: inactive | outcome [5]: inactive | outcome [6]: inactive | AC50 [7]: 50 µM (active) | outcome [8]: inactive | outcome [9]: inactive | outcome [19]: inactive | outcome [10]: inactive | outcome [11]: inactive | outcome [12]: inactive | outcome [13]: inactive | outcome [14]: inactive | outcome [15]: inactive | outcome [16]: inactive | outcome [17]: inactive

c1ccc2[nH]c(-c3cscn3)nc2c1
AC50 [1]: 59 µM (active) | outcome [2]: inactive | outcome [3]: inactive | outcome [4]: inactive | outcome [5]: inactive | outcome [6]: inactive | AC50 [7]: 18.9 µM (active) | outcome [8]: inactive | outcome [9]: inactive | outcome [19]: inactive | outcome [10]: inactive | outcome [11]: inactive | outcome [12]: inactive | outcome [13]: inactive | outcome [14]: inactive | outcome [15]: inactive | outcome [16]: inactive | AC50 [17]: 9.92 µM (active)

C#CCOC(=O)[C@@H](C)Oc1ccc(Oc2ncc(Cl)cc2F)cc1
AC50 [1]: 9.01 µM (active) | outcome [2]: inactive | outcome [4]: inactive | outcome [18]: inactive | outcome [5]: inactive | outcome [6]: inactive | AC50 [7]: 33 µM (active) | outcome [8]: inactive | outcome [9]: inactive | AC50 [10]: 12.4 µM (active) | outcome [11]: inactive | outcome [12]: inactive | outcome [13]: inactive | outcome [14]: inactive | AC50 [15]: 5.03 µM (active) | outcome [16]: inactive | outcome [17]: inactive

CCCN(CCC)C(=O)SCC
outcome [1]: inactive | outcome [2]: inactive | outcome [3]: inactive | outcome [4]: inactive | outcome [5]: inactive | outcome [6]: inactive | outcome [7]: inactive | outcome [8]: inactive | outcome [9]: inactive | outcome [19]: inactive | outcome [10]: inactive | outcome [11]: inactive | outcome [12]: inactive | outcome [13]: inactive | outcome [14]: inactive | outcome [15]: inactive | outcome [16]: inactive | outcome [17]: inactive
